Data on 40 molecules can be found in PubChem BioAssay (NCI).

Compounds without any hit were thinned out: in the full panel of roughly 83,000, 20% have a hit.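 Cells were grown in 96-well plates and exposed to the test compound at a single concentration for 48 hours; results are reported as percent growth, with values below 10 considered active.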 Values without a mark were called inactive. Activity calls are given as the source filed them.

The experiment has as its system SK-MEL-28 melanoma. Put plainly: NCI-60 one-dose screen, 48 h (100 = growth as untreated, 0 = no growth, -100 = all killed). As to conditions: 10 µM unless noted. As for the experimental part: Growth inhibition of the SK-MEL-28 human tumor cell line is measured as a screen for anti-cancer activity. Cells are grown in 96 well plates and exposed to the test compound for 48 hours. Compounds are tested at a single concentration, which is 10^-5 M for most compounds. The reported endpoint is percent growth (GI% or GIPRCNT), where numbers from 0 - 100% represent growth inhibition, and numbers from -100% - 0 represent cell death. For example, a value of 40 represents 60% growth inhibition. A value of 0 means no net growth occurred over the course of the experiment. A value of -40 indicates 40% of cells at the beginning of the experiment died by the end of the experiment. A value of -100 means all cells are dead at the end of the experiment.
NCI-60 Human Tumor Cell Lines Screen was performed using the standard one-dose NCI protocol, which is described in more detail at https://dtp.cancer.gov/discovery_development/nci-60/default.htm.
Compounds with GIPRCNT values below 10 were considered active. Activity score was based on GIPRCNT using the following formula: […]
Score is 0 for GIPRCNT values of 100 or above, 50 for GIPRCNT values of 0, and 100 for GIPRCNT values of -100.
On to `CCN(CC)c1ccc2nc3ccc(N=Nc4ccc(O)cc4)cc3[n+](-c3ccccc3)c2c1`, for which the growth is 52.2%. As for `C=CCNCCC#N`, the growth is 106%. The value for `CCCCCCCCCCCCCCCCCC1=NCCN1CCNC(C)=O` was 98.1%; that for `O=C(Nc1ccc(-n2cc(-c3ccncc3)c(-c3ccc(Cl)c(O)c3)n2)cc1)Nc1cc(C(F)(F)F)cc(C(F)(F)F)c1` was 16.1%; that for `C[C@H]1C[C@@H](n2cnc3c(N)nccc32)[C@H](O)[C@@H]1O` was 88%. In the case of `N=C(c1ccccc1)N(Cc1ccccc1)Cc1ccccc1`, the growth was 98.8%. Consider `Cn1cnc2nc[nH]c2c1=S`, for which the growth was 112%. The value for `C=C[C@]1(C)C=C2C(=O)[C@@]3(O)OC[C@@]4(CCCC(C)(C)C43O)C2(O)C(O)C1` (stereo not given in full) was 47.2%; that for `CCCCCN1CCN(C(CC(=O)c2ccccc2)C(=O)c2ccccc2)CC1` (stereo not given) was 119%; that for `Cc1ccc(C(=O)Nc2ccc(CN3CCN(C)CC3)c(C(F)(F)F)c2)cc1C#Cc1cncc2ncccc12` was -90.4% (active). Consider `CC[N+](C)(C)N`, for which the growth is 94.9%. Take `CC(=O)c1nn(-c2ccc(C)cc2)cc1C(=O)c1cc2c(ccc3ccccc32)oc1=O`: the growth was 96.7%. To `CC(=O)/C(=C\c1c(-c2ccccc2)[nH]c2ccccc12)S(=O)(=O)c1ccccc1` belongs 26.8%. The value for `O=C(O)/C(Br)=C/c1c[nH]c2ccc(Br)cc12` was 63.7%. For the molecule `N/C(=N\O)c1ccncc1`, the growth is 109%. For `CCCCCCCCCCC(C[N+](C)(C)C/C=C/c1ccccc1)C(O)c1ccccc1` (stereo not given), the growth was 21.2%. Take `Cc1ccc(C(=O)C(Br)C(Br)c2ccccc2)cc1` (stereo not given): the growth was 101%. The value for `Cc1cc2cn3c4ccc(O)cc4nc(N)c3c2cc1C` was -4.38% (active). For `Cc1ccc(S(=O)(=O)N/N=C2\CC3CCC2C3)cc1` (stereo not given), the growth is 109%.

For `N#Cc1ccc(OCc2nc(N)nc(N)c2-c2ccc(Cl)c(Cl)c2)cc1`, the growth was 54.4%. In the case of `CC1(C)C(O)NC(Cl)=C(C#N)C1(C#N)C#N` (stereo not given), the growth is 108%.

As for `CC(=O)NNC(=O)c1sc(NC(C)=O)nc1C`, the growth is 95.9%. On to `Cc1cc2cn3c4ccc(O)cc4[nH]c(=O)c3c2cc1C`, for which the growth was -14.3% (active). In the case of `COc1cc(N2C(=O)C=CC2=O)ccc1N1C(=O)C=CC1=O`, the growth is 103%. `O=C1/C(=C/c2ccc(Cl)cc2)CCC/C1=C\c1ccc(Cl)cc1`: the growth is 110%.

Turning to `CC(O)C(N)=O` (stereo not given), the growth was 100%.

As for `CC(C)CSc1nc(-c2ccc(F)cc2)c(C#N)c(N2CCCCC2)n1`, the growth was 94.3%. To `COc1ccc(OC)c(Cn2cc3c(c2-c2ccccc2)CCc2cnoc2-3)c1` belongs 65.9%.

With `O=C(/C=C/c1ccc(Cl)cc1)c1ccc(Cl)cc1`, the growth is 99.9%.

For the molecule `CNc1ccc(Nc2ccc(S(=O)(=O)O)cc2)c2c1C(=O)c1ccccc1C2=O`, the growth is 112%. Consider `CCCCCSc1ccc2nc(NC(=O)OCC)sc2c1`, for which the growth is 61.9%. The value for `COC(=O)/C=C1/CCCCC1(C)C(=O)OC` (stereo not given) was 100%; that for `COc1cc(N)c2nccc(C)c2c1OC` was 115%; that for `CCCCN(CCCC)CCCNc1c2c(nc3ccc(Cl)cc13)CCCC2` was 108%. As for `COC(=O)CC(=O)C(=O)OC`, the growth is 111%. Regarding `OCCN1CCCN(CCCN2c3ccccc3Sc3ccc(C(F)(F)F)cc32)CC1`, the growth was 30.7%. Regarding `C=CCSc1nnc(COc2ccc3c(C)c(Cc4ccccc4)c(=O)oc3c2C)o1`, the growth was 117%. As to `Oc1ccccc1/C=N/N=C/c1c(O)ccc2ccccc12`, the growth was 101%. Regarding `O=C(Nc1ccc(Cl)cn1)C1(c2ccccc2)CCCCC1`, the growth was 105%. On to `CNCCCNCCCCNCCCN1C(=O)c2ccc3c4c(ccc(c24)C1=O)C(=O)N(CCCNCc1ccccc1OC)C3=O`, for which the growth was -9.35% (active).
